# PubChem BioAssay (NCATS)
# Records with an inconclusive call do not appear. Entries that show only a call come without a potency. Activity calls are given as the source filed them. Calls follow the shape of the dose curve; as a rule, active = well fitted cell-killing curve with a large enough effect; inconclusive = small, poorly fitted or top-dose-only effect, or effect the other way; inactive = flat fitted curve, though single readings scatter.
# Experiment: Cell Viability - HUV-EC-C (AID 542); also: nearly all actives have a fitted effect of over 35% in size
# Conditions: HUV-EC-C endothelial cell viability, qHTS; series mostly up to 92.2 µM
# Text: NIH Chemical Genomics Center [NCGC]
# NIH Molecular Libraries Screening Centers Network [MLSCN]
# National Institutes of Environmental Health Sciences [NIEHS]
# National Toxicology Program [NTP]
# We have developed a 1536-well cell-based assay for quantitative high throughput screening (qHTS) against a number of cell lines to determine in vitro cytotoxicity of small molecules. This particular assay uses the HUV-EC-C cell line which is derived from normal human vascular endothelial cells.
# NCGC Assay Protocol Summary:
# The CellTiter-Glo luminescent cell viability assay (Promega) is a homogeneous method to measure the number of viable cells in culture. The end point readout of this assay is based on quantitation of intracellular ATP, an indicator of metabolic activity, using the luciferase reaction. Luciferase catalyzes the oxidation of beetle Luciferin to oxyluciferin and light in the presence of ATP. The luminescent signal is proportional to amount of ATP present.
# Using the CellTiter-Glo luminescent cell viability assay, the amount of cellular ATP was measured in the HUV-EC-C cell line with complete culture medium following compound treatment for 40 hours. The assay was performed in opaque white Kalypsys 1536-well plates. In the screen, tamoxifen and doxorubicin were used as positive controls. Library compounds were measured for their ability to cause acute toxicity in the cell line, as reflected by a decrease in intracellular ATP levels, in a concentration-dependent manner. […] AC50 values were determined from concentration-response data modeled with the standard Hill equation.
# qHTS protocol for CellTiter Glo HUV-EC-C cellular assay
# [Step] [Parameter] [Value] [Description]
# 1. Reagent; 5 uL; 1000 HUV-EC-C cells/well
# 2. Time; 5 hr; 37 °C incubation
# 4. Controls; 23 nL; Tamoxifen 0.34 uM to 100 uM & Doxorubicin 0.02 nM to 100 uM
# 5. Time; 40 hr; 37 °C incubation
# 6. Reagent; 5 uL; CellTiter Glo reagent
# 7. Time; 20 min; Room Temperature
# 8. Detection; Luminescence; Viewlux plate reader
# Keywords: cell viability, cytotoxicity, HUV-EC-C cell line, luminescence, NTPHTS, NTPHTS_NCGC, NIEHS, EPA, DSSTox, MLSMR, MLSCN, NIH Roadmap, qHTS, NCGC
row,SMILES,Potency
1,O=[N+]([O-])c1ccccc1O,inactive
2,CC(Cl)CCl (stereo not given),inactive
3,CC(C)(C)OOC(=O)c1ccccc1,inactive
4,ClCCBr,inactive
5,C=C(Cl)CCl,inactive
6,Nc1cccc(Cl)c1,inactive
7,O=C(O)CBr,inactive
8,ClC(Cl)c1ccccc1,inactive
9,O=C(O)C(Br)CBr (stereo not given),inactive
10,N#CC(Br)Br,inactive
11,OCCCCO,inactive
12,O=NN1CCCCC1,inactive
13,COC(=O)c1ccccc1N,inactive
14,C=CC(=O)OCCN(C)C,inactive
15,CCOS(C)(=O)=O,inactive
16,Brc1ccc(Oc2ccc(Br)cc2Br)c(Br)c1,inactive
17,C=C(C)CCl,inactive
18,CNC(=O)O/N=C/C(C)(C)S(C)=O (stereo not given),inactive
19,O=C(O)c1cc(Cl)ccc1Cl,inactive
20,C=COC(C)=O,inactive

row,SMILES,Potency
1,CN(C)c1ccc(N=Nc2ccccc2)cc1,inactive
2,CN(C)c1ccc(N(C)C)cc1,inactive
3,CSSC,inactive
4,N#CCCC#N,inactive
5,[O-][Cl+]O,inactive
6,ClCc1ccccc1,inactive
7,Nc1ccc2ccccc2c1,inactive
8,CCCCCCCCCCCOC(=O)c1ccccc1C(=O)OCCCCCCCCCCC,inactive
9,Nc1cc(Cl)ccc1Cl,inactive
10,CC(C)OC(=O)Cc1ccccc1,inactive
11,N#CCBr,inactive
12,O=C(O)CCl,inactive
13,c1ccoc1,inactive
14,C/C=C/CC#N,inactive
15,CC(C)(OOC(C)(C)c1ccccc1)c1ccccc1,inactive
16,Clc1ccc(Cl)c(Cl)c1,inactive
17,COc1c(C(C)(C)C)cc([N+](=O)[O-])c(C)c1[N+](=O)[O-],inactive
18,Cc1cccc(C)c1N,inactive
19,Clc1cccc2ccccc12,inactive
20,Cc1ccc(N)cc1N,inactive
